In assay [1] the target is Photoreceptor-specific nuclear receptor (Homo sapiens) (UniProt Q9Y5X4). The experiment in a line: retest of NR2E3-NCOR disrupting agonists – cell-based, luminescence, CHO-S two-hybrid, confirmation (AID 624378).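 Also: 0% = DMSO in NR2E3 cells and 100% = DMSO in cells lacking NR2E3.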 The note with it: CHO-S mammalian two-hybrid NR2E3-NCOR, luciferase luminescence; at 3.98 µM; active compounds read high.
A short description of assay [2]: nonselective effects on VP16 transactivation – cell-based, luminescence, CHO-S, high throughput, counter-screen for NR2E3 agonist project, confirmation (AID 624379;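 active = mean inhibition above a cutoff equal to the average over all tested compounds plus one standard deviation, cut at about 70% in these data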;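 also: luciferase from a UAS reporter driven by GAL4-VP16 transactivation; 0% = DMSO with VP16-transfected cells and 100% = DMSO with cells lacking VP16; higher means less reporter light so more repression of VP16 activity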). Particulars: CHO-S GAL4-VP16 luciferase reporter, at 3.98 µM, active compounds read high. (In general: Counterscreens check selectivity or assay interference.)
The target in assay [3] is Receptor-interacting serine/threonine-protein kinase 2 (Homo sapiens) (UniProt O43353). Briefly: inhibitors of RIPK2 association with NOD2 – fluorescence, CHO cells, BLA complementation, triplicate, confirmation (AID 624370;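 active = mean inhibition across replicates above a set limit taken from the earlier primary screen, cut at about 21% in these data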;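 also: 0% = DMSO-only wells and the high end = clavulanate BLA-blocked wells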). Particulars: CCF4 FRET, at 4.98 µM, active compounds read high.
A short description of assay [4]: BLA reporter readout interference – cell-based, CHO-K1 CMV-bla, CCF4 FRET, fluorescence, artefact control for NOD2-RIPK2 interaction inhibitor project, confirmation (AID 624371;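 active = mean inhibition above the low-control mean inhibition plus three low-control SD, cut at about 11% in these data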;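 also: 0% = DMSO only wells and 100% = clavulanate high control wells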). Particulars: CCF4 FRET ratio, counterscreen, at 4.98 µM, active compounds read high.
Assay [5] concerns transactivating tegument protein VP16 (Human herpesvirus 1). The experiment in a line: compounds suppressing VP16-driven luciferase signal – cell-based, luminescence, single concentration, counter-screen for SRC2 inhibitor project (AID 652007; in the data active = inhibition above about 36%). Particulars: cell-based VP16 transactivation luciferase reporter, at 8.9 µM, active compounds read high.
In assay [6] the target is Nuclear receptor coactivator 2 (Homo sapiens) (UniProt Q15596). Briefly: inhibition of GAL4-SRC2 driven luciferase expression – cell-based, luminescence, HEK293, triplicate, confirmation (AID 652008;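 active = mean inhibition above 46.5%, the solvent-only control mean plus 3 SD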;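 also: 0% = DMSO-treated cells and 100% = Gossypol at 36 µM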). The note with it: HEK293 GAL4-SRC2 luciferase reporter, at 8.9 µM, active compounds read high. (In general: Reporter assays use an easily measured gene product as a stand-in for the process of interest.)

Assay [7] can be described thus: StAR promoter reporter inhibitors, counter-screen for LRH-1 inverse agonist project, cell-based, luminescence, high throughput (AID 651611; in the data active = inhibition above about 28%). Particulars: StAR promoter luciferase reporter counterscreen, at 3.6 µM, active compounds read high.
In assay [8] the target is Nuclear receptor subfamily 5 group A member 2 (Homo sapiens) (UniProt O00482). Briefly: NR5A2 activity suppression in reporter cells – cell-based, luminescence, confirmation (AID 651613; in the data active = inhibition above about 42%;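 also: HEK293T cells co-transfected with LRH-1 and StAR promoter luciferase reporter; 0% = vehicle wells and 100% = parental cells lacking receptor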). The note with it: cell-based LRH-1 luciferase reporter, inverse agonism; at 3.6 µM; active compounds read high.
The target of assay [9] is Steroidogenic factor 1 (Homo sapiens) (UniProt Q13285). The experiment in a line: inverse agonism at SF1 nuclear receptor – cell-based, luminescence, high throughput, counter-screen for LRH-1 inverse agonist project (AID 651614; in the data active = inhibition above about 44%;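 also: cells cotransfected with StAR promoter reporter and SF1 expression vector; 0% = vehicle on cells with receptor and 100% = vehicle on cells lacking receptor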). Particulars: cell-based SF1 luciferase reporter, at 3.6 µM, active compounds read high.
Assay [10] is described as follows: compounds suppressing VP16-driven luciferase signal – cell-based, luminescence, high throughput, counter-screen for LRH-1 inverse agonist project (AID 651615; in the data active = inhibition above about 33%). Particulars: Gal4-VP16 luciferase reporter cells, at 3.6 µM, active compounds read high.

Values without a mark were called inactive. Some of the results follow. Active and inactive are the calls of the source.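 The calls were made as follows, unless noted: active = average inhibition above a cutoff equal to the mean inhibition of all tested compounds plus one SD (cut at about 70% in these data); inactive = the rest.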

In general, inhibition refers to the change of the read-out against control, counted positive when it falls.

Chain of Photoreceptor-specific nuclear receptor (Homo sapiens) (Q9Y5X4 whole entry, looked up, the tested form may be a part): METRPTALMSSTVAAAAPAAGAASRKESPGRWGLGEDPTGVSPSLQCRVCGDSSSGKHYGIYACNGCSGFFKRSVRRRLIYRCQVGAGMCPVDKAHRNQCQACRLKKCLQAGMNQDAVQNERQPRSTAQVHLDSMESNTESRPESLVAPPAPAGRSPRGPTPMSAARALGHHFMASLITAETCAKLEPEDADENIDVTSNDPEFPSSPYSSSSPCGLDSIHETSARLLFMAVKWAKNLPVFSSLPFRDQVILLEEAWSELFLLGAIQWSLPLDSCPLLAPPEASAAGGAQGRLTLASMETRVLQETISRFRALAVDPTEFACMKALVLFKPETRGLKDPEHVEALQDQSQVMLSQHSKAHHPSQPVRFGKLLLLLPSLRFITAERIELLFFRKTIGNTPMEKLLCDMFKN
Chain of Receptor-interacting serine/threonine-protein kinase 2 (Homo sapiens) (O43353 whole entry, looked up): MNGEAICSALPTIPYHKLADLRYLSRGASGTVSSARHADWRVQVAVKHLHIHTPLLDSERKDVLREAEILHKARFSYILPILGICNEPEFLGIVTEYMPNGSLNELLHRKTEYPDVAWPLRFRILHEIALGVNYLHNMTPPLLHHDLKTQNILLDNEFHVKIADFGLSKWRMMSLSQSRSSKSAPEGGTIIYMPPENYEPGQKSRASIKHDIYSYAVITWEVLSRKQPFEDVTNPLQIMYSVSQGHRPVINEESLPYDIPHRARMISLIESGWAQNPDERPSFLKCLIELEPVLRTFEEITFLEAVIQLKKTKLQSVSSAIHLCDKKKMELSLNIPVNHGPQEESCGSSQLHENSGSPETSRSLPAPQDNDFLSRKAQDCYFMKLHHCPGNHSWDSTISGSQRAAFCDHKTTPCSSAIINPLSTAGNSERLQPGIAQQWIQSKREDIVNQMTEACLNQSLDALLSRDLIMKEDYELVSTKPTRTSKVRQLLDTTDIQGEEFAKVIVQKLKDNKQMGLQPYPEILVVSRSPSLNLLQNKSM
Chain of Steroidogenic factor 1 (Homo sapiens) (Q13285 whole entry, looked up, the tested form may be a part): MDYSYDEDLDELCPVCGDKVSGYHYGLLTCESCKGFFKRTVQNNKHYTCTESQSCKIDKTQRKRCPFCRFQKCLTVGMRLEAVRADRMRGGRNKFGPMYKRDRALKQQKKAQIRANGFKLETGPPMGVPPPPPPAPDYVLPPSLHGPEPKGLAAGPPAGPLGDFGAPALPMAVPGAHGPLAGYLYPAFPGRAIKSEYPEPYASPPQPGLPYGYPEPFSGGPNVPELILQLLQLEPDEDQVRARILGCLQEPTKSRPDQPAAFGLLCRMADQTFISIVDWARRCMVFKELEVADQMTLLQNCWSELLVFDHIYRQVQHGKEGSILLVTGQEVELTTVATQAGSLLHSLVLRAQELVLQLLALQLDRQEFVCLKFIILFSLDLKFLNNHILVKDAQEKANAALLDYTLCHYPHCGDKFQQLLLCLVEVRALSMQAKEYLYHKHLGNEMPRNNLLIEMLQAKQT
Chain of Nuclear receptor subfamily 5 group A member 2 (Homo sapiens) (O00482 whole entry, looked up): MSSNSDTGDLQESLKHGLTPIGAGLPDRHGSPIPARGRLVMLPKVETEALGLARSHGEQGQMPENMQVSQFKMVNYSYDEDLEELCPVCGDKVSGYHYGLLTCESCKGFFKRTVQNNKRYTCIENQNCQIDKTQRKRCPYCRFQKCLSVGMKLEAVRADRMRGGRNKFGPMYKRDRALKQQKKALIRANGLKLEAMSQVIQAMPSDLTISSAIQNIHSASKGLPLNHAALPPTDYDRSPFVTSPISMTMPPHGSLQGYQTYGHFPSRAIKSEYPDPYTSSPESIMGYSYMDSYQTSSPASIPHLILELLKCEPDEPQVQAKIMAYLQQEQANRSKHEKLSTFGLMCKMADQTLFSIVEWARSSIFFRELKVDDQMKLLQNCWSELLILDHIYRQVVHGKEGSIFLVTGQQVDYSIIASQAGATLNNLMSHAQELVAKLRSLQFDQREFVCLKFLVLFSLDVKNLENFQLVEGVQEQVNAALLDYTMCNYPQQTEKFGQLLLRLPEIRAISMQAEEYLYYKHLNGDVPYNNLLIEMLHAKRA
Chain of Nuclear receptor coactivator 2 (Homo sapiens) (Q15596 whole entry, looked up, the tested form may be a part): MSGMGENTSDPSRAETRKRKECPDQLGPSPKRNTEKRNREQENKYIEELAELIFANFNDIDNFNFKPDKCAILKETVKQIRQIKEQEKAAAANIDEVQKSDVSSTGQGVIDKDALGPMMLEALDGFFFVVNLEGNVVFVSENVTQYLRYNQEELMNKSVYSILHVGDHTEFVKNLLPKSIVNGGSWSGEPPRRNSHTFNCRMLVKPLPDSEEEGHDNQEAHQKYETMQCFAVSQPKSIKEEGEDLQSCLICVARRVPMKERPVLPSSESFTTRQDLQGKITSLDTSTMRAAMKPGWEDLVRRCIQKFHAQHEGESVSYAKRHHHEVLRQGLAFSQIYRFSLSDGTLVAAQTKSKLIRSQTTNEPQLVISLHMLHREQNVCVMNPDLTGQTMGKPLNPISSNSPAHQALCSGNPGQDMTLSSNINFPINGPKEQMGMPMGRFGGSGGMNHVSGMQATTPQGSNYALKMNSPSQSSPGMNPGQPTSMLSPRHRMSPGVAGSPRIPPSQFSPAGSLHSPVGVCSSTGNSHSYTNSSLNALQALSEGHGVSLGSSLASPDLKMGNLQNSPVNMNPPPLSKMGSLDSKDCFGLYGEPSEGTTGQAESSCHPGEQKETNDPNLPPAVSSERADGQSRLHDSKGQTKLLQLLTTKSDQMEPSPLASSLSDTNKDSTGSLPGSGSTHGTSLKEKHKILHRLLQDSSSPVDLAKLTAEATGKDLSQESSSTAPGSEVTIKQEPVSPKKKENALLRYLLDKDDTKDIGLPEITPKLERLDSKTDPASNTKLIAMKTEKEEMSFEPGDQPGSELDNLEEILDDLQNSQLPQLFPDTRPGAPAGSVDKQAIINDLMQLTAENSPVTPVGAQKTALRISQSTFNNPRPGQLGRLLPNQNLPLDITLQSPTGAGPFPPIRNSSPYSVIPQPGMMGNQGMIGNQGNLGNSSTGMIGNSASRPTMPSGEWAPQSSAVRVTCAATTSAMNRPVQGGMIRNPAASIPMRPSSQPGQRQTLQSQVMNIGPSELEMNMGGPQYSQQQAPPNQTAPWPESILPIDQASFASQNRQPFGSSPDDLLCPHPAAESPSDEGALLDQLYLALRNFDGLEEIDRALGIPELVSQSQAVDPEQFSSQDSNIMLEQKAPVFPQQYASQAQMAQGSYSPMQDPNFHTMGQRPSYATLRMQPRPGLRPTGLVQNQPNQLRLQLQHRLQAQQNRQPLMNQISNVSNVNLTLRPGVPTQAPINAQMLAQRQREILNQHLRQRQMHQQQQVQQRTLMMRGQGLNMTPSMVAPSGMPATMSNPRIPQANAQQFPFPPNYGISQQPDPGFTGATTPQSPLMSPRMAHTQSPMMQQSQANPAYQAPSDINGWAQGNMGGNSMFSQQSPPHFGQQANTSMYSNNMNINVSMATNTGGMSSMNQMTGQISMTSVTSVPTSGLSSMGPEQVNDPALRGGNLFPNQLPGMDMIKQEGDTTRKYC

Turning to `CCC1(C)Cc2c(sc3[nH]c(=S)n(Cc4ccccc4)c(=O)c23)CO1` (configuration not stated), the inhibition in assay [1] is 70.9% (active); in [2], 34.4%.

As for `Cc1cccc2sc(N(CCCN(C)C)C(=O)CCS(=O)(=O)c3ccccc3)nc12`, the inhibition in assay [3] is 25.4% (active); in [4], 7%; in [5], 12%; in assay [6], 32.5%.

As for `COc1ccc(S(=O)(=O)N2CCN(C(C)C(=O)Nc3ccc(C(C)C)cc3)CC2)cc1` (configuration not stated), the results for the inhibition in [1] and in [2] were -2.85% and -0.89%, respectively.

Regarding `Cc1cccc(N2CCN(C(=O)c3cccc(S(=O)(=O)N4CCc5ccccc5C4)c3)CC2C)c1` (configuration not stated), the inhibition in assay [1] is 52%; in assay [2], 49%.

In the case of `O=S(=O)(c1cccc(Cn2nnc(-c3ccc(F)cc3)n2)c1)N1CCOCC1`, the inhibition in assay [1] is 34.9%; in assay [2], 39.4%.

As for `C/C(=N\NC(=S)NCc1ccccc1)c1ccc(Cl)cc1`, the inhibition is -1.78% in [1] and -14.2% in [2].

On to `O=C(NC1=CC(=O)c2ccccc2C1=O)c1ccccc1`, for which the inhibition was 89% (active) in assay [3], -4.54% in assay [4], 6.41% in assay [1] and 17.1% in assay [2].

In the case of `Cc1[nH]n(-c2cccc(Cl)c2)c(=O)c1-c1ccc(Cl)cc1`, the inhibition is 97.8% (active) in assay [1] and 71.3% (active) in assay [2].

Consider `COC(=O)c1sccc1NC(=O)CSc1ccccc1NS(=O)(=O)c1cc(Cl)ccc1Cl`, for which the inhibition is 84% (active) in assay [1] and 74.7% (active) in [2].

Consider `COc1cccc(NS(=O)(=O)c2ccc(-c3coc(C)n3)cc2)c1`, for which the figures for the inhibition in assay [1] and in assay [2] were 10.9% and 37.3%, respectively.

Regarding `CC(=O)c1c(C)[nH]c(C(=O)COC(=O)c2cccc(S(=O)(=O)N(C)c3ccccc3)c2)c1C`, the inhibition in assay [1] is 23.8%; in assay [2], 73.4% (active).

For the compound `S=C(NN=Cc1ccccn1)Nc1ccccn1`, the inhibition in assay [1] is 79.5% (active); in assay [2], 14.3%.

For `Cc1ccc(S(=O)(=O)N2CCN(c3ncnc4ccccc34)CC2)cc1`, the results for the inhibition in assay [1] and in assay [2] were 94.1% (active) and 80.5% (active), respectively.

`CSc1ncccc1C(=O)Nc1nc2ccc(F)cc2s1`: the inhibition is 68.5% in assay [1] and 25.2% in [2].

As to `O=C1/C(=C\c2ccc([N+](=O)[O-])cc2)CS(=O)(=O)C/C1=C/c1ccc([N+](=O)[O-])cc1`, the inhibition is 91.8% (active) in assay [3]; 4.33% in assay [4]; 96% (active) in [1]; 53.2% in [2]; 2.1% in assay [7]; 89.5% (active) in assay [8]. The inhibition is 79.7% (active) in [9] and 70.2% (active) in [10].

`CCCNc1ncnc2sc(C)c(C)c12`: the inhibition in assay [1] was 27.8%; in assay [2] it was 29.6%.
